Drawing on PubChem BioAssay (NCI), this text covers growth for five molecules.

The structures appear in SMILES notation. This is part of a sample that, as a whole, favours compounds with a hit. Of some 83,000 tested, about 20% had one in any assay.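 A percent growth of 40 corresponds to 60% growth inhibition; 0 means no net growth; -100 means all cells died. Active threshold: below 10.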 A number with no mark means an inactive call. Activity calls are given as the source filed them.

Among the test systems are DU-145 prostate; K-562 leukemia; MALME-3M melanoma; MDA-MB-231 breast; RXF 393 renal; SF-268 CNS; SF-295 CNS; SF-539 CNS; UACC-257 melanoma; HCT-15 colon; HT29 colon; SNB-75 CNS; SNB-19 CNS; U251 CNS; SK-MEL-5 melanoma; UACC-62 melanoma; LOX IMVI melanoma; SK-MEL-28 melanoma; PC-3 prostate.
Experiment in all cases: NCI-60 one-dose screen, 48 h (100 = growth as untreated, 0 = no growth, -100 = all killed)
Common to all, as to settings: 10 µM unless noted

As to `CCN1CCN(CC(=O)Nc2nc3ccc(NCc4ccc(F)cc4)cc3s2)CC1`, the growth in the assay with DU-145 prostate was 95.1%; in the assay on K-562 leukemia, 58.8%; in the assay with MALME-3M melanoma it was 90.7%; with MDA-MB-231 breast, 91%; in the assay with RXF 393 renal it was 94.8%; in the assay on SF-268 CNS, 94.3%. Besides, the growth in the assay with SF-295 CNS was 99%; in the assay on SF-539 CNS, 74.1%; in the assay on UACC-257 melanoma, 108%; in the assay on HCT-15 colon, 67.3%; in the assay with HT29 colon, 77.4%; in the assay on SNB-75 CNS it was 90.8%. Moreover, the growth was 99.2% in the assay with SNB-19 CNS; 81.9% with U251 CNS; 90.8% in the assay with SK-MEL-5 melanoma; 87.4% with UACC-62 melanoma; 78.6% with LOX IMVI melanoma; 102% in the assay on SK-MEL-28 melanoma.
Consider `O=C(NCc1cccc(CNC(=O)Nc2nc3ccccc3[nH]2)c1)Nc1nc2ccccc2[nH]1`, for which the growth with DU-145 prostate was -32.6% (active); in the assay on K-562 leukemia, 0.347% (active); in the assay with MALME-3M melanoma, -74.2% (active); in the assay with MDA-MB-231 breast it was -66.6% (active); with RXF 393 renal, 43.1%; in the assay with SF-268 CNS it was 0.441% (active). Further, the growth in the assay with SF-295 CNS was 5.41% (active); in the assay with SF-539 CNS, 27.5%; in the assay with UACC-257 melanoma it was -54.1% (active); in the assay on HCT-15 colon, 69.5%; in the assay with HT29 colon, -45.7% (active); with SNB-75 CNS it was -42.2% (active). Further, the growth in the assay with SNB-19 CNS was 9.35% (active); with U251 CNS, -77.9% (active); in the assay on PC-3 prostate, -59.8% (active); in the assay on SK-MEL-5 melanoma, -46.5% (active); in the assay on UACC-62 melanoma it was -15.9% (active); in the assay on LOX IMVI melanoma, -20.4% (active). Further, the growth with SK-MEL-28 melanoma was -76.9% (active).
Turning to `Cc1nnc(-c2ccc3c(c2)nc(/C=C/c2ccccc2)n3C2CCCCC2)o1`, the growth with DU-145 prostate was 91.5%; in the assay on K-562 leukemia, 45.9%; in the assay on MALME-3M melanoma, 95%; in the assay on MDA-MB-231 breast it was 87.3%; with RXF 393 renal it was 84.6%; with SF-268 CNS, 86.5%. Besides, the growth with SF-295 CNS is 76.1%; in the assay on SF-539 CNS, 110%; in the assay on UACC-257 melanoma it was 77.4%; with HT29 colon it was 37.3%; with SNB-75 CNS, 103%; with SNB-19 CNS it was 102%. Moreover, the growth in the assay on U251 CNS is 79.8%; in the assay with PC-3 prostate, 63.5%; in the assay with SK-MEL-5 melanoma, 70.8%; in the assay on UACC-62 melanoma, 61.8%; in the assay with LOX IMVI melanoma it was 44.3%; in the assay on SK-MEL-28 melanoma, 72.4%.
Take `COc1ccc(/C=C/c2c(C(=O)/C=C/c3ccccc3)c(C)nc3ccccc23)cc1`: the growth in the assay with DU-145 prostate is 5.61% (active); with K-562 leukemia, 6.28% (active); with MALME-3M melanoma, 17.8%; with MDA-MB-231 breast it was 31.3%; in the assay with RXF 393 renal, -23% (active); with SF-268 CNS it was 45.3%. Besides, the growth with SF-295 CNS is 22.1%; with SF-539 CNS, -39.5% (active); with UACC-257 melanoma, 8.08% (active); in the assay on HCT-15 colon, -26.2% (active); with HT29 colon, 1.64% (active); in the assay with SNB-75 CNS, 29.4%. Further, the growth was 16.3% in the assay with SNB-19 CNS; -59.9% (active) with U251 CNS; 26.9% in the assay with PC-3 prostate; 21.2% with SK-MEL-5 melanoma; 19.1% in the assay with UACC-62 melanoma; -82.3% (active) with LOX IMVI melanoma. The growth in the assay with SK-MEL-28 melanoma was 18.7%.
Take `Cc1ccc(S(=O)(=O)OCCCOS(=O)(=O)c2ccc(C)cc2)cc1`: the growth is 95% in the assay on DU-145 prostate; 65.9% in the assay on K-562 leukemia; 100% in the assay on MALME-3M melanoma; 110% with MDA-MB-231 breast; 107% in the assay with RXF 393 renal; 101% with SF-268 CNS. For the same molecule, the growth with SF-295 CNS was 107%; in the assay on SF-539 CNS it was 122%; in the assay on UACC-257 melanoma, 81.1%; with HCT-15 colon, 106%; in the assay with HT29 colon, 102%; in the assay with SNB-75 CNS, 99.7%. Moreover, the growth in the assay on SNB-19 CNS was 97.9%; in the assay on U251 CNS, 96.4%; with SK-MEL-5 melanoma it was 116%; in the assay on UACC-62 melanoma, 103%; in the assay with LOX IMVI melanoma, 108%; with SK-MEL-28 melanoma it was 109%.
